We go through 35 molecules from PubChem BioAssay (EPA / NIEHS).

Each structure is given as a SMILES string. “And” between values parts separate entries of the source, which are not always exact repeats. Identical values can stand only once. More than one record can exist for a structure, and the calls need not agree. The source made the active and inactive calls. Rule for the calls: active = hit-call score of the fitted dose curve at least 0.9, where 1 is the maximum; inactive = score below 0.9.

A short description of this test: ATG_NF_kB_CIS: Attagene CIS-FACTORIAL HepG2 Assay for human Nuclear Factor Kappa B (NF-kB) (AID 2282991). As to conditions: HepG2 Attagene cis-factorial NF-kB reporter mRNA; actives raise or lower the signal. Here is the method: ATG_CIS is a cell-based, multiplexed-readout assay that uses HepG2, a human liver cell line, with measurements taken at 24 hours after chemical dosing in a 24-well plate.ATG_NF_kB_CIS is one of 52 assay component(s) measured or calculated from the ATG_CIS assay. It is designed to make measurements of mRNA induction, a form of inducible reporter, as detected with fluorescence intensity signals by Reverse transcription polymerase chain reaction (RT-PCR) and Capillary electrophoresis technology.Data from the assay component ATG_NF_kB_CIS was analyzed into 1 assay endpoint. This assay endpoint, ATG_NF_kB_CIS, was analyzed with bidirectional fitting relative to DMSO as the negative control and baseline of activity. Using a type of inducible reporter, measures of mRNA for gain or loss-of-signal activity can be used to understand the reporter gene at the transcription factor-level as they relate to the gene NFKB1. Furthermore, this assay endpoint can be referred to as a primary readout, because this assay has produced multiple assay endpoints where this one serves a reporter gene function. To generalize the intended target to other relatable targets, this assay endpoint is annotated to the dna binding intended target family, where the subfamily is NF-kappa B.
Human liver HepG2 cells are transiently transfected with multiple reporter transcription units (MRTUs) in 6-well plates using FuGene 6 reagent (Roche; 3 ml FuGene/1 mg DNA). The MRTU constructs are regulated by a cis-regulating element (promoter). […] A major difference between the CIS and TRANS system is that in CIS activities of endogenous TFs are measured, whereas the TRANS assay evaluates changes in activities of exogenous, chimeric NR-Gal4 proteins. […] At the end of 24 hour incubation, total RNA was isolated using TriZol reagent (Invitrogen). The isolated RNA is then reverse-transcribed using oligo(dT) primer and Mo-MLV reverse transcriptase (Invitrogen) with DNAse I (Ambion) treatment for 30 min. The one-tenth of the produced cDNA was amplified by PCR using Taq DNA polymerase (Invitrogen) and two reporter sequence-specific primers. The PCR products were fluorescently labeled by primer extension with 6-arboxyfluorescein (6-FAM) 5'-labeled reporter sequence-specific primer (2 min at 95 C, 20 s at 68 C and 10 min at 72 C) and these products were digested with 5U of HpaI (New England Biolabs) for 2h at 37 C. The fragments were purified using Qiaquick PCR columns (Qiagen), analyzed on an ABI 3130xL genetic analyzer (Applied Biosystems) with peak positions identified by using a set of X-rhodamine (ROX)-labeled MapMarker1000 molecular weight standards (BioVentures). The raw capillary electrophoresis data was processed using Attagraph software (Attagene).
For the molecule `CCSC(=O)N(CC)C1CCCCC1`, the call was inactive.

Take `CC(c1ccc(O)cc1)(c1ccc(O)cc1)c1ccc(O)cc1`: the AC50 was 18.9 µM (active).

Take `CN(C)CCO`: the result was inactive.

With `CCCN(CCC)N=O`, the molecule was called inactive.

Turning to `C=CC(N)=O`, the outcome was inactive.

For the molecule `c1cc2ccc3cccc4ccc(c1)c2c34`, the result was inactive.

`ClC(Cl)=C(c1ccc(Cl)cc1)c1ccc(Cl)cc1`: the molecule was called inactive.

On to `CCC(C)(c1ccc(O)cc1)c1ccc(O)cc1`, for which the AC50 was 44.8 µM (active) and the molecule was classed as inactive.

As for `CCNc1nc(NC(C)C)nc(SC)n1`, the result was inactive.

With `CC(C)(c1ccccc1)c1ccc(O)cc1`, the AC50 is 53.1 µM (active) and 50.4 µM (active); the outcome was inactive.

For the molecule `ClC1=C(Cl)[C@]2(Cl)[C@@H]3[C@H]4C[C@H]([C@@H]5O[C@H]45)[C@@H]3[C@@]1(Cl)C2(Cl)Cl`, the molecule was called inactive.

As for `Sc1ccccc1`, the molecule was called inactive.

On to `Clc1ccc(C(c2ccccc2Cl)C(Cl)(Cl)Cl)cc1` (stereo not given), for which the call was inactive.

As to `Cc1cccc([N+](=O)[O-])c1`, the call was inactive.

Take `CCC(=O)O[C@H]1CC[C@H]2[C@@H]3CCC4=CC(=O)CC[C@]4(C)[C@H]3CC[C@]12C`: the call was inactive.

With `Cc1cc(O)ccc1Cl`, the molecule was classed as inactive.

With `Cc1cccc(C)c1N`, the molecule was called inactive.

In the case of `NS(=O)(=O)C(F)(F)C(F)(F)C(F)(F)C(F)(F)C(F)(F)C(F)(F)C(F)(F)C(F)(F)F`, the outcome was inactive; the AC50 was 60.1 µM (active) and 253 µM (active).

`OCC(O)CO`: the call was inactive.

In the case of `CCC(C)c1cc([N+](=O)[O-])cc([N+](=O)[O-])c1O` (stereo not given), the call was inactive.

With `CCOC(=O)C(O)(c1ccc(Cl)cc1)c1ccc(Cl)cc1`, the outcome was inactive.

Turning to `O=C(NC(=O)c1c(F)cccc1F)Nc1cc(Cl)c(OC(F)(F)C(F)F)c(Cl)c1`, the outcome was inactive.

`CCC(C)(CC)c1cc(NC(=O)c2c(OC)cccc2OC)on1`: the result was inactive.

Regarding `COS(=O)(=O)OC`, the molecule was called inactive.

As for `c1ccc(-c2ccccc2)cc1`, the molecule was called inactive.

Turning to `CC(C)C(=O)OCC(C)(C)C(OC(=O)C(C)C)C(C)C` (stereo not given), the call was inactive.

Turning to `Oc1c(Cl)c(Cl)c(Cl)c(Cl)c1Cl`, the molecule was called inactive and the AC50 was 9.11 µM (active).

As for `Nn1cnnc1`, the outcome was inactive.

Regarding `Clc1ccc(Cl)cc1`, the call was inactive.

`Cc1ccccc1O`: the molecule was classed as inactive.

Take `CCCCCCCCCc1ccc(O)cc1`: the outcome was inactive and the AC50 was 68.8 µM (active).

For `C1CC2OC2CC1C1CO1` (stereo not given), the molecule was called inactive.

For `ClC1=C(Cl)[C@]2(Cl)[C@@H]3[C@@H]4C[C@@H]([C@H]5O[C@@H]45)[C@@H]3[C@@]1(Cl)C2(Cl)Cl`, the result was inactive.

For the molecule `Cc1ccc(O)c(C)c1`, the result was inactive.

As to `Cc1ccccc1[N+](=O)[O-]`, the outcome was inactive.

As a reminder, the AC50 is the concentration giving half of the maximal activity seen.
